In PubChem BioAssay AID1159580 (chemical genetic matrix, 2015):
Several values for one entry are separate records, joined by “and”; a condition that tells them apart may be missing. Equal values may be shown once. In all, about 5,500 compounds went through this assay and about 2,000 (36%) were called active. Roughly 18% stayed inconclusive and do not appear here. Rule as the data show it: active = normalized growth mostly below about 0.91 (no sharp cut-off); inconclusive = no clear call, values can overlap the other calls; inactive = mostly above about 0.92. This is one part of the list.

Assay: chemical genetic growth profiling, strain panel (AID 1159580);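 also: tested at 20 µM; growth read once vehicle control cultures reached saturation at 30 °C; 1 = growth at the plate median or of vehicle wells; lower values mean less growth of the strain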
Details: growth OD

Measured: normalized growth

Nc1ccc(C(=O)O)c(O)c1
inactive: S. cerevisiae deletion strains, locus YKL009W, strain mrt4, active compounds read low 1 | S. cerevisiae deletion strains, locus YKL068W, active compounds read low 0.999 | S. cerevisiae deletion strains, locus YKL085W, strain MDH1 (second series), active compounds read low 0.995 | S. cerevisiae deletion strains, locus YKL085W, strain MDH1, active compounds read low 0.995 | S. cerevisiae deletion strains, locus YKL160W, strain elf1, active compounds read low 0.947 | S. cerevisiae deletion strains, locus YKL190W, strain CNB1, active compounds read low 1.01 | S. cerevisiae deletion strains, locus YKR001C, strain vps1, active compounds read low 0.992 | S. cerevisiae deletion strains, locus YKR026C, strain gcn3, active compounds read low 0.994 | S. cerevisiae deletion strains, locus YKR091W, strain srl3, active compounds read low 0.989 | S. cerevisiae deletion strains, locus YLL001W, strain dnm1, active compounds read low 0.924 | S. cerevisiae deletion strains, locus YLL026W, active compounds read low 1 | S. cerevisiae deletion strains, locus YLL041C, strain sdh2, active compounds read low 0.992 | S. cerevisiae deletion strains, locus YLR027C, strain aat2, active compounds read low 1 | S. cerevisiae deletion strains, locus YLR039C, strain RIC1, active compounds read low 1.02 | S. cerevisiae deletion strains, locus YLR058C, strain SHM2, active compounds read low 1.01 | S. cerevisiae deletion strains, locus YLR102C, strain apc9, active compounds read low 0.998 | S. cerevisiae deletion strains, locus YLR113W, strain HOG1, active compounds read low 1.03 and 1.02 | S. cerevisiae deletion strains, locus YLR221C, strain rsa3, active compounds read low 0.968 | S. cerevisiae deletion strains, locus YLR258W, strain gsy2, active compounds read low 1.01 | S. cerevisiae deletion strains, locus YLR262C, strain YPT6 (second series), active compounds read low 0.961 | S. cerevisiae deletion strains, locus YLR262C, strain YPT6, active compounds read low 1.06 | S. cerevisiae deletion strains, locus YLR268W, strain sec22, active compounds read low 0.99 | S. cerevisiae deletion strains, locus YLR320W, strain mms22, active compounds read low 0.954 | S. cerevisiae deletion strains, locus YLR330W, strain CHS5, active compounds read low 1.01 | S. cerevisiae deletion strains, locus YLR342W, strain FKS1 (second series), active compounds read low 1.04 | S. cerevisiae deletion strains, locus YLR342W, strain FKS1, active compounds read low 0.997 | S. cerevisiae deletion strains, locus YLR357W, strain rsc2, active compounds read low 0.955 | S. cerevisiae deletion strains, locus YLR370C, strain arc18, active compounds read low 0.995 | S. cerevisiae deletion strains, locus YLR371W, strain rom2, active compounds read low 0.997 | S. cerevisiae deletion strains, locus YLR384C, strain iki3, active compounds read low 0.994 | S. cerevisiae deletion strains, locus YLR418C, strain cdc73, active compounds read low 0.996 | S. cerevisiae deletion strains, locus YML016C, strain PPZ1, active compounds read low 1.01 | S. cerevisiae deletion strains, locus YML032C, strain rad52, active compounds read low 1 | S. cerevisiae deletion strains, locus YML120C, strain ndi1, active compounds read low 0.978 | S. cerevisiae deletion strains, locus YML124C, strain tub3, active compounds read low 0.996 | S. cerevisiae deletion strains, locus YMR058W, strain fet3, active compounds read low 0.995 | S. cerevisiae deletion strains, locus YMR078C, strain ctf18, active compounds read low 1 | S. cerevisiae deletion strains, locus YMR125W, strain sto1, active compounds read low 0.945 | S. cerevisiae deletion strains, locus YMR129W, active compounds read low 0.999 | S. cerevisiae deletion strains, locus YMR205C, strain PFK2, active compounds read low 0.939 | S. cerevisiae deletion strains, locus YMR223W, strain ubp8, active compounds read low 1 | S. cerevisiae deletion strains, locus YMR231W, strain pep5, active compounds read low 0.985 | S. cerevisiae deletion strains, locus YMR263W, strain SAP30, active compounds read low 1 | S. cerevisiae deletion strains, locus YMR307W, strain GAS1, active compounds read low 0.991 | S. cerevisiae deletion strains, locus YNL067W, strain RPL9B, active compounds read low 1.01 | S. cerevisiae deletion strains, locus YNL071W, strain lat1, active compounds read low 0.986 | S. cerevisiae deletion strains, locus YNL153C, strain GIM3, active compounds read low 0.998 | S. cerevisiae deletion strains, locus YNL183C, strain NPR1, active compounds read low 0.959 and 0.981 | S. cerevisiae deletion strains, locus YNL209W, strain ssb2, active compounds read low 0.997 | S. cerevisiae deletion strains, locus YNL233W, strain BNI4, active compounds read low 0.998 | S. cerevisiae deletion strains, locus YNL248C, strain rpa49, active compounds read low 0.967 | S. cerevisiae deletion strains, locus YNL250W, strain rad50, active compounds read low 1 | S. cerevisiae deletion strains, locus YNL271C, strain bni1, active compounds read low 0.985 | S. cerevisiae deletion strains, locus YNL298W, strain CLA4, active compounds read low 0.989 | S. cerevisiae deletion strains, locus YNL307C, strain MCK1, active compounds read low 1 | S. cerevisiae deletion strains, locus YNL322C, strain KRE1 (second series), active compounds read low 0.977 | S. cerevisiae deletion strains, locus YNL322C, strain KRE1, active compounds read low 1.01 | S. cerevisiae deletion strains, locus YNR049C, strain mso1, active compounds read low 0.994 | S. cerevisiae deletion strains, locus YNR052C, strain pop2, active compounds read low 0.998 | S. cerevisiae deletion strains, locus YOL006C, strain TOP1, active compounds read low 1.04 | S. cerevisiae deletion strains, locus YOL012C, strain htz1 0.886 | S. cerevisiae deletion strains, locus YOL147C, strain pex11, active compounds read low 0.999 | S. cerevisiae deletion strains, locus YOR001W, strain rrp6, active compounds read low 1.04 | S. cerevisiae deletion strains, locus YOR061W, strain CKA2, active compounds read low 1.01 | S. cerevisiae deletion strains, locus YOR069W, strain VPS5, active compounds read low 1.01 | S. cerevisiae deletion strains, locus YOR070C, strain gyp1, active compounds read low 0.995 | S. cerevisiae deletion strains, locus YOR080W, strain dia2, active compounds read low 1 | S. cerevisiae deletion strains, locus YOR083W, strain WHI5, active compounds read low 0.945 | S. cerevisiae deletion strains, locus YOR106W, strain vam3, active compounds read low 0.999 | S. cerevisiae deletion strains, locus YOR136W, strain idh2, active compounds read low 0.992 | S. cerevisiae deletion strains, locus YOR144C, strain elg1, active compounds read low 0.996 | S. cerevisiae deletion strains, locus YOR184W, strain ser1, active compounds read low 0.997 | S. cerevisiae deletion strains, locus YOR231W, strain MKK1, active compounds read low 1.01 and 1.04 | S. cerevisiae deletion strains, locus YOR265W, strain rbl2, active compounds read low 0.997 | S. cerevisiae deletion strains, locus YOR270C, strain vph1, active compounds read low 0.987 | S. cerevisiae deletion strains, locus YOR290C, strain snf2, active compounds read low 0.963 | S. cerevisiae deletion strains, locus YOR316C, strain cot1, active compounds read low 0.997 | S. cerevisiae deletion strains, locus YPL051W, strain arl3, active compounds read low 0.979 | S. cerevisiae deletion strains, locus YPL055C, strain LGE1, active compounds read low 1.01 | S. cerevisiae deletion strains, locus YPL078C, strain atp4, active compounds read low 0.946 | S. cerevisiae deletion strains, locus YPL106C, strain sse1, active compounds read low 0.968 | S. cerevisiae deletion strains, locus YPL240C, strain hsp82, active compounds read low 0.991 | S. cerevisiae deletion strains, locus YPL241C, strain CIN2, active compounds read low 1.01 | S. cerevisiae deletion strains, locus YPL256C, strain CLN2, active compounds read low 1.03 and 1.04 | S. cerevisiae deletion strains, locus YPR119W, strain clb2, active compounds read low 0.998 | S. cerevisiae deletion strains, locus YPR141C, strain kar3, active compounds read low 0.999 | S. cerevisiae deletion strains, locus YPR163C, strain tif3, active compounds read low 0.99 | S. cerevisiae deletion strains, locus YPR167C, strain met16, active compounds read low 1.01 | S. cerevisiae deletion strains, strain wtn01, active compounds read low 0.984 | S. cerevisiae strains, strain wild type, active compounds read low 1.01
